Article PMC5540273 (PLoS ONE, 2017)

What follows are compounds tested on MAP3K3. Conditions: concentration: 1 μM,replicates: in singlicate; n = 1.
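Note: KINOMEscan kinase panel screen.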

Compound | %Inh [%]
C[C@@H]1CCN(C(=O)N2CCCC2)C[C@@H]1N(C)c1ncnc2[nH]ccc12 | 16
Cl.c1ccc(Oc2ccc(Nc3ccnc4cc(-c5ccc(CN6CCNCC6)o5)ccc34)cc2)nc1 [GW567142] | 0
COc1cc2c(Nc3ccc(NC(=O)c4ccccc4)cc3)ncnc2cc1OCCCN1CCOCC1 [GSK301329] | 0
c1ccc(Oc2ccc(Nc3ccnc4ccc(-c5ccccn5)cc34)cc2)cc1 [GW407034] | 0
COc1cc2ncn(-c3cc(OCC4CCCCC4)c(C(N)=O)s3)c2cc1OC [GSK204559] | 0
C[C@@H]1CNc2c(sc3ccc4nc(-c5ccc(O)cc5)ccc4c23)C(=O)N1 | 11
NC(=O)c1ccc(-c2cc3ncnc(SCC(=O)O)c3s2)cc1 | 0
CS(=O)(=O)Nc1ccc(-c2ccnc3[nH]ccc23)cc1 [GSK993273] | 32
N#Cc1cccc(C(=O)NC2CCN(c3ccnc(Nc4ccc(F)cc4)n3)C2)c1 (centres unmarked) [GSK1379708] | 0
CS(=O)(=O)c1cccc(CNc2nc(Nc3ccc4c(c3)[C@@H]3C[C@@H]4CNC3=O)ncc2C(F)(F)F)c1 | 47
COc1cc(Nc2nccc(N3CCC(NC(=O)c4cccc(C#N)c4)C3)n2)cc(OC)c1OC (centres unmarked) [GSK1379751] | 0
CN1CCN(CCCNc2nccc(-c3c(-c4ccc(F)cc4)nn4cc(C(N)=O)ccc34)n2)CC1 [GW622475] | 0
COc1cccc(OC)c1C(=O)Nc1cccc(-c2nn3ccccc3c2-c2ccnc(Nc3cccc(F)c3)n2)c1 [GSK361065] | 43
CCOC(=O)N1CCC(n2cnc(-c3ccc(F)cc3)c2-c2ccnc(N)n2)CC1 [SB-219952] | 11
COC(=O)Nc1nc2cc(Oc3ccc(NC(=O)Nc4cc(C(F)(F)F)ccc4Cl)cc3)ccc2[nH]1.Cl [GW697465] | 0
CS(=O)c1ccc(-c2coc3ccc(-c4n[nH]c(=O)o4)cc23)cc1 (centres unmarked) | 11
Cn1ccc2ncnc(Oc3ccc(NC(=O)Nc4cncc(C(F)(F)F)c4)c(Cl)c3)c21 | 0
Nc1nccc(-c2ccc3c(N)n[nH]c3c2)n1 [GSK1034945] | 0
NC(=O)Nc1sc(-c2ccc(F)cc2)cc1C(N)=O [GW789449] | 72
CN1CCN(CCNc2nc3cc(Oc4ccc(NC(=O)Nc5cc(C(F)(F)F)ccc5F)cc4)ccc3[nH]2)CC1.Cl.Cl [GW768504] | 0
Cl.Nc1n[nH]c2cc(-c3ccccn3)ccc12 [GSK2189892] | 0
CCn1c(-c2nonc2N)nc2cncc(CNC3CCNCC3)c21.Cl [SB-747651] | 0
Cn1ccc2ncnc(Oc3ccc(NC(=O)Nc4cccc(C(F)(F)F)c4)c(Cl)c3)c21 | 0
